Source: PubChem BioAssay AID1117283 (Broad Institute, 2014)
Potency and affinity values are given separately. Active and inactive are the calls of the source.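 The calls were made as follows: active = fluorescent signal decreased by at least 40%; inconclusive = no clear call, values can overlap the other calls; inactive = the rest, including activity opposite to the expected direction.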

Assay: inhibition of fibronectin matrix deposition – AH1F cells, Alexa488-fibronectin fluorescence, cherry-pick, set 2, dose response (AID 1117283);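 also: AH1F fibroblasts given Alexa488-labelled fibronectin at 24 nM final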
Conditions: AH1F fibroblasts, overnight; series mostly up to 35 µM

SMILES | outcome
CN1c2ccc(-c3ccccc3)cc2[C@@H]2[C@@H](CCN2C(=O)CN2CCOCC2)[C@@H]1CO | inactive
C[C@H]1CN([C@@H](C)CO)C(=O)c2cc(NC(=O)CCCN(C)C)ccc2O[C@H]1CN(C)Cc1ccc(-c2ccccc2)cc1 | inactive
O=S(=O)(c1cccc(F)c1)N1CC[C@@H]2[C@@H](CO)Nc3ccc(-c4cccc(F)c4)cc3[C@@H]21 | inactive
C[C@H](CO)N1C[C@H](C)[C@@H](CN(C)Cc2ccccc2)Oc2ncc(-c3ccccc3)cc2C1=O | inactive
CO[C@@H]1CN(C)C(=O)c2cc(NC(=O)Nc3ccc(Cl)c(Cl)c3)ccc2OC[C@@H](C)NC[C@@H]1C | inactive
COc1cccc(S(=O)(=O)N2CC[C@@H]3[C@H]2c2cc(-c4ccc(C#N)cc4)ccc2N[C@@H]3CO)c1 | inactive
COC(=O)C[C@@H]1CC[C@@H]2[C@@H](COc3ccc(NC(=O)Cc4cccs4)cc3C(=O)N2C)O1 | inactive
CS(=O)(=O)N1CCN(c2ccc(NC(=O)c3ccc([N+](=O)[O-])o3)cc2)CC1 | inactive
C[C@H]1CN([C@@H](C)CO)C(=O)c2cc(-c3ccccc3)cnc2O[C@@H]1CN(C)C(=O)c1cccc(F)c1 | inactive
Cc1ccc(O)c(-c2cc(-c3cccc(Br)c3)n[nH]2)c1 | inactive
Cc1ccc(S(=O)(=O)N2CC[C@@H]3[C@@H](CO)Nc4ccc(-c5cccc(C(=O)N(C)C)c5)cc4[C@@H]32)cc1 | inactive
COC(=O)C[C@H]1CC[C@H]2[C@@H](COc3ccc(NC(=O)Cc4cccs4)cc3C(=O)N2C)O1 | inactive
